Screening data: PubChem BioAssay, National Center for Advancing Translational Sciences (NCATS)
HT1080 IDH1KD tx: toxicity to HT-1080 IDH1 knockdown cells (counter line); Potency, µM (doses to about 46.1 µM), without a hit: at the top dose activity, negative = toxicity, actives largely listed as cytotoxic; HT-1080 IDH1 knockdown viability, ATP luminescence, 48 h; 2% of 360,000 active;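 note: potency is the fitted concentration of half-maximal effect; 0% = DMSO wells and -100% = cell-free medium wells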
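% activity derives from luminescence (CellTiter-Glo), normalised to DMSO and no-cell wells. HT-1080-IDH1KD cells, 750/well, had 48 h compound exposure at 37 °C.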
HT1080NT lethal: kills 2HG-producing HT-1080-NT fibrosarcoma cells; AID 686970; 1.6% of 360,000 active; Potency, µM (top dose mostly 46.1 µM), for inactives: top-dose activity, negative = less viability, usual class: cytotoxic; HT-1080-NT fibrosarcoma viability, CellTiter-Glo ATP luminescence, 48 h;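 note: NT is the 2HG producing partner of a matched IDH1 knockdown line; potency is the fitted concentration of half-maximal effect; 0% = DMSO-treated cells and -100% = media-only wells without cells; nearly all actives have a fitted effect of over 55% in size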
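Read-out is CellTiter-Glo luminescence after 10 minutes at room temperature, following 48 hours' compound treatment of HT-1080-NT cells (750 cells/well, RPMI, 5% FBS, 37 degrees C).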
TDP1 cell CPT: DT40-hTDP1 cell growth loss with CPT | chicken DT40 Tdp1-/-;hTDP1 cells + 20 nM CPT, ATP luminescence, 48 h | Potency, µM (top dose mostly 46.2 µM), for the others: top-dose activity change, negative = growth inhibition, most hits filed as inhibitors | 12% of 420,000 active; note: potency is the fitted concentration of half-maximal effect; nearly all actives have a fitted effect of over 55% in size
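Chicken DT40 Tdp1-/- cells stably complemented with human TDP1 were seeded at 400 cells/well in medium containing 20 nM camptothecin, exposed to pin-transferred compounds, and grown at 37 °C for at least 48 hr. Viability was read as ATP luminescence.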
DT40 TDP1 no CPT: qHTS for Inhibitors of human tyrosyl-DNA phosphodiesterase 1 (TDP1): qHTS in cells in absence of CPT; DT40 Tdp1-/- hTDP1 cells, no CPT, ATP luminescence, 48 h; Potency, µM (series often up to 46.2 µM), for the others: top-dose activity change, negative = growth inhibition, most hits filed as inhibitors; 15% of 420,000 active; note: potency is the fitted concentration of half-maximal effect; nearly all actives have a fitted effect of over 55% in size
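Chicken DT40 Tdp1-/- cells stably complemented with human TDP1 were seeded at 400 cells/well with DMSO in place of 20 nM camptothecin. After compound pinning, cells grew at least 48 hr at 37 °C; viability read by CellTiter-Glo luminescence.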
IL1B secr inh: inhibitors of inflammasome signaling (IL-1 beta secretion); THP-1 LPS/ATP IL-1B secretion, AlphaLISA, 16 h; hits give low values; 4.7% of 360,000 active; AID 743279; activity change, % at 57.5 µM; in the data active = activity change below about -50%; inconclusive = mostly about -30% to -49%
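THP-1 cells pretreated 1 hr with compounds (up to 57.5 uM final), then stimulated with LPS (250 ng/mL final) plus ATP (1.25 mM final); secreted IL-1B measured by AlphaLISA after 16 hr, decreased signal indicating inhibition.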
Numbers without * were called inactive; ? = inconclusive; / = no result shown; [ ] = remark or other dose. This is a sample that favours compounds with a hit; in the whole collection about 19% have one here. Unless noted, calls come from the whole dose curve; as a rule, active = well fitted curve in the direction sought with a large enough effect; inconclusive = small, poorly fitted or top-dose-only effect, or another doubt; inactive = no such curve, though single readings can be large; an effect the other way counts as inactive or inconclusive. Unless noted, % is set by controls: 0 for no effect and ±100 for the full control effect.

SMILES | HT1080 IDH1KD tx | HT1080NT lethal | TDP1 cell CPT | DT40 TDP1 no CPT | IL1B secr inh
CCOc1cc(N2CCOCC2)c(OCC)cc1NC(=O)c1cc(S(=O)(=O)N2CCOCC2)ccc1F | 12.8% | 28.4% | ? | ? | -0.2
Cc1cc(NC(=O)CSc2nnc(-c3ccc(O)cc3)o2)no1 | 4.5% | 9.2% | 7.3% | -1.9% | 0.0
Cc1ccc(-c2ccc(/C=C3/NC(=O)NC3=O)o2)cc1[N+](=O)[O-] | -13.9% | -10.2% | ? | 20.6µM* | -8.4
COc1ccc(CNC(=O)[C@H](C)N2C(=O)N3CCc4c([nH]c5ccccc45)[C@@]3(C)C2=O)cc1OC | -0.9% | -6.7% | 2.59µM* | 4.11µM* | 24.6
Cc1ccc(C(C(=O)NC2CCCCC2)N(Cc2ccco2)C(=O)C2COc3ccccc3O2)o1 (centres undefined) | -23.5% | -0.9% | ? | ? | -1.3
O=C1CS/C(=N/N=C/c2cccs2)N1Cc1ccc(F)cc1 | -15.2% | -13.0% | 18.4µM* | ? | 24.5
CCOC(=O)C1(CCCc2ccccc2)CCN(C(=O)CCN2CCCCC2=O)CC1 | -0.9% | 7.1% | ? | 16.4µM* | -5.0
CC(=O)Nc1ccc(S(=O)(=O)NCCC(=O)NCc2ccncc2)cc1 | 4.4% | -1.3% | -11.1% | -3.7% | 5.3
CNc1nc(NCCCN2CCCC2=O)c2sccc2n1 | 0.0% | 11.1% | 1.6% | -2.3% | -11.4
COC(=O)c1ccc(CNC(=O)COC(=O)CCN2C(=O)C3CC=CCC3C2=O)cc1 (centres undefined) | 17.6% | 26.8% | -9.0% | -37.0% | -8.4
O=C(COc1ccccc1)Nc1cc(C(F)(F)F)ccc1N1CCCC1 | -17.3% | -9.1% | ? | ? | -0.7
COc1cc(NC(=O)C[n+]2ccc(C(=O)c3ccccc3)cc2)cc(OC)c1 | -2.1% | 0.5% | 23.1µM* | 13µM* | -20.8
O=C(Nc1ccc(Cc2ccncc2)cc1)c1cccc([N+](=O)[O-])c1 | -14.8% | 0.5% | ? | ? | -14.6
O=C(CC(c1ccccc1)c1cc(Cl)ccc1O)NCCCN1CCOCC1 (centres undefined) | 4.8% | -9.3% | -11.0% | 2.7% | -10.3
Cc1ccc([C@H]2N[C@]3(CCCN(Cc4ccc(F)cc4)C3=O)[C@H]3C(=O)N(Cc4ccccc4)C(=O)[C@@H]23)cc1 | -1.6% | -1.5% | ? | ? | -23.9
Oc1ccc(N=Nc2ccccc2)o1 | 23.1µM* | 16.4µM* | 5.8µM* | 13µM* | -89.9*
COc1ccc(NC(=O)CSc2nc3ccccc3nc2Cc2ccc(C)cc2)cc1Cl | / | / | 13µM* | ? | /
CC(=O)N1CCc2cc(S(=O)(=O)Nc3ccc(C)cc3)ccc21 | -6.7% | -11.8% | ? | ? | 32.8
Cc1c(Cl)cccc1NC(=S)N1CCCN(Cc2ccccc2F)C1 | -14.1% | -9.6% | -27.3% | -23.9% | -17.5
O=C(NCCCN1CCOCC1)c1ccc(Sc2cccc(Cl)c2)c([N+](=O)[O-])c1 | -5.2% | -8.0% | ? | 20.6µM* | ?
CCOc1ccc(-n2cc(C(=O)NC(C)C)c3cc(OC)c(OC)cc3c2=O)cc1 | -0.3% | -0.9% | ? | 25.9µM* | 5.3
Cc1ccc(Sc2ncnc(N)c2[N+](=O)[O-])cc1 | -0.1% | -19.8% | -25.9% | ? | -26.9
Cc1cc(C(=O)CN2C(=O)NC(C)(c3ccc(F)c(F)c3)C2=O)c(C)n1C1CC1 (centres undefined) | 2.7% | -9.8% | 7.31µM* | 5.8µM* | 28.1
O=C1C=C(Nc2ccccc2C(=O)O)c2ccccc2C1=O | 18.4µM* | ? | ? | ? | 46.9
CCS(=O)(=O)c1nc(S(=O)(=O)c2ccc(Cl)cc2)c(N2CCC(C(N)=O)CC2)s1 | 4.1% | 5.4% | 10.2% | 14.4% | -17.6
SMILES | HT1080 IDH1KD tx | HT1080NT lethal | TDP1 cell CPT | DT40 TDP1 no CPT | IL1B secr inh
Cc1ncc([N+](=O)[O-])n1CC(=O)Nc1ccc(F)cc1F | 12.8% | 17.4% | 0.8% | -4.3% | 11.8
O=C(CSc1ccccc1)NCC1(N2CCOCC2)CCCCC1 | 0.3% | -2.4% | -11.9% | -5.0% | -16.7
CCCN(CCC)CCNC(=S)Nc1ccc2nc3n(c(=O)c2c1)CCCCC3 | -24.0% | -15.7% | 1.9% | ? | -1.0
Clc1ccc2nc(C3CCCCC3)c(CC3CCCCC3)n2c1 | 19.8% | 5.0% | -22.8% | ? | 42.0
O=C(c1cccs1)N1CCCC1 | 7.4% | 7.5% | -2.6% | -13.3% | -3.9
Cc1cccc(Nc2nc(-c3ccc(O)c(O)c3)cs2)n1 | ? | ? | 2.06µM* | 1.64µM* | -4.4
CC1CCc2c(sc3nnn(Cc4ccccc4Cl)c(=O)c23)C1 (centres undefined) | / | / | ? | 20.6µM* | /
CCOC(=O)C1(CCOc2ccccc2)CCN(Cc2cccc3c2OCO3)CC1 | ? | 20.6µM* | 23.1µM* | 14.6µM* | -84.3*
COc1cnc(-c2ccccn2)nc1Oc1ccc(F)cc1F | -12.0% | 2.3% | 10.3µM* | 3.66µM* | 15.9
Cc1ccc(N2C(=O)CC(Sc3ccccc3C(=O)O)C2=O)cc1 (centres undefined) | -0.8% | 2.1% | 7.31µM* | 14.6µM* | 0.0
O=C(CN1CCN(c2ccc(O)cc2)CC1)Nc1cc([N+](=O)[O-])ccc1Cl | 10.5% | 4.1% | 20.6µM* | 20.6µM* | -6.0
CC(=O)N1CCN(c2ccc([N+](=O)[O-])cc2)CC1 | 3.6% | -0.7% | 8.8% | -21.2% | 16.2
COc1cc(C(=O)CC2(O)C(=O)N(Cc3ccccc3Cl)c3ccccc32)cc(OC)c1OC (centres undefined) | / | / | 5.8µM* | 5.17µM* | /
O=C(c1ccccc1NS(=O)(=O)c1ccc(F)cc1)N1CCCCC1 | -0.9% | -1.4% | 3.6% | -8.6% | 9.1
N#CC(C#N)=C1c2cc(S(=O)(=O)NCCO)ccc2-c2ccc(S(=O)(=O)NCCO)cc21 | 0.2% | -6.3% | 13µM* | ? | ?
CCc1cccc(NC(=O)CN2C(=O)NC3(CCCCCCC3)C2=O)c1 | ? | -27.5% | 10.3µM* | 14.6µM* | 7.6
N=c1c(-c2nc3ccccc3[nH]2)cc(C(=O)c2cccs2)nn1-c1ccccc1 | 7.9% | 3.6% | 29.1µM* | 23.1µM* | -27.0
C[C@@H]1CN([C@H](C)CO)S(=O)(=O)c2ccc(C#CC3CCCC3)cc2O[C@H]1CN(C)C(=O)Cc1ccccc1 | ? | ? | 5.8µM* | 5.8µM* | -80.6*
Cc1ccc(-c2nnc(Nc3ccc(CC(N)=O)cc3)c3ccccc23)cc1S(=O)(=O)NCCO | 3.1% | 0.6% | -5.3% | 12.4% | 7.0
O=C(Nc1nc2ccccc2s1)C1CC(=O)N(c2ccc(F)cc2)C1 (centres undefined) | -7.4% | -16.1% | -7.6% | -18.7% | 23.0
COc1ccc(NC(=S)NCCSc2ccc(C)cc2)c(OC)c1 | ? | -11.1% | ? | ? | ?
CCCSc1nnc(NC(=O)c2cc(=O)c3ccccc3o2)s1 | / | / | 1.4% | -16.6% | /
CC(C)c1cc(CN2CCN(CCC#N)CC2)cc(C(C)C)c1O | 10.4% | 18.8% | ? | -0.9% | -7.7
CC(=O)Oc1ccc(Nc2ccccc2)cc1 | ? | -14.5% | 18.4µM* | ? | 0.0
CC(C)CCNCC1OCc2ccccc2CO1 | 7.8% | 6.2% | 11.7% | -27.5% | -2.5
CC1CCCCC1NC(=O)/C=C/c1nc2ccccc2s1 (centres undefined) | -1.3% | -5.3% | ? | ? | -29.2
